Consider 20 molecules from PubChem BioAssay (NCATS).

Records with an inconclusive call do not appear. The source made the active and inactive calls. The call rests on the fitted dose curve; in most records, active means well fitted curve in the direction sought with a large enough effect; inconclusive means small, poorly fitted or top-dose-only effect, or another doubt; inactive means no such curve, though single readings can be large; an effect the other way counts as inactive or inconclusive.

In assay [1] the test system is MCC-26. As to the kind of experiment: qHTS assay to identify novel small-molecules to repurpose for Merkel cell carcinoma treatment (AID 1296009). Further: nearly all actives have a fitted effect of over 60% in size. The following applies: MCC and control cell lines, CellTiter-Glo viability, 72 h; series mostly up to 46 µM. The procedure, abridged:
(§1)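 Cells were treated for 72 hr at 37 degree celsius with compounds in 8- or 11-point dose response. Viability was read by CellTiter-Glo luminescence, normalized to no-cell (cytotoxicity) and DMSO controls.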
(In general: In qHTS, concentration-response curves come from the screen itself.)

The test system of assay [2] is MKL-2. The description is as above. The following applies: MCC and control cell lines, CellTiter-Glo viability, 72 h; series mostly up to 46 µM. The procedure, abridged: as §1
Background: Cellular ATP, detected with luciferase, serves as a proxy for viable cell number.

Assay [3] relates to MKL-1. The assay is described as above. The following applies: MCC and control cell lines, CellTiter-Glo viability, 72 h; series mostly up to 46 µM. The procedure, abridged:
as §1

Assay [4] deals with NIH3T3. The description is as above. Conditions: MCC and control cell lines, CellTiter-Glo viability, 72 h; at 44.8 µM (top of the series) unless noted. The essentials:
as §1

For assay [5], the system named is UISO. Described as above. The following applies: MCC and control cell lines, CellTiter-Glo viability, 72 h; series mostly up to 46 µM. The procedure, abridged:
as §1

Assay [6] deals with C33A. As to the kind of experiment: Primary qHTS to identify gynecologic anti-cancer compounds using libraries of approved drugs and bioactive compounds (AID 1345084). Further: nearly all actives have a fitted effect of over 55% in size. Conditions: Gynecologic cancer cell panel viability, ATPlite luminescence, 48 h; series mostly up to 57.5 µM. The procedure, abridged:
(§2)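 Five-concentration response, 48 h; readout is ATP-driven luciferase luminescence.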

The subject of assay [7] is CAOV3. The assay is described as above. The following applies: Gynecologic cancer cell panel viability, ATPlite luminescence, 48 h; series mostly up to 57.5 µM. The essentials:
as §2

Assay [8] deals with CASKI. Described as above. The following applies: Gynecologic cancer cell panel viability, ATPlite luminescence, 48 h; series mostly up to 57.5 µM. The essentials:
as §2

In assay [9] the test system is Es-2. Described as above. Conditions: Gynecologic cancer cell panel viability, ATPlite luminescence, 48 h; series mostly up to 57.5 µM. The procedure, abridged:
as §2

Assay [10] relates to WaGa. As to the kind of experiment: qHTS assay to identify novel small-molecules to repurpose for Merkel cell carcinoma treatment (AID 1296009). Further: nearly all actives have a fitted effect of over 60% in size. Conditions: MCC and control cell lines, CellTiter-Glo viability, 72 h; series mostly up to 46 µM. The essentials: as §1
Potency means the concentration at half of the fitted maximal effect.

Consider `C[C@@H]1CC[C@@]2(OC1)O[C@H]1C[C@H]3[C@@H]4CC=C5C[C@@H](O[C@@H]6O[C@H](CO)[C@@H](O[C@@H]7O[C@@H](C)[C@H](O)[C@@H](O)[C@@H]7O)[C@H](O)[C@@H]6O[C@@H]6O[C@@H](C)[C@H](O)[C@@H](O)[C@@H]6O)CC[C@]5(C)[C@@H]4CC[C@]3(C)[C@@H]1[C@H]2C`, for which the Potency in [1] was 10.5 µM (active); in assay [2], 6.62 µM (active).

For `CCNC(=O)CC1N=C(c2ccc(Cl)cc2)c2cc(OC)ccc2-n2c(C)nnc21` (centres undefined), the Potency entry in assay [1], in [3], in assay [5], in assay [6], in [7] and in assay [8] was “inactive” throughout. Further, in [9], the Potency result is “inactive”. The molecule was called inactive in assay [4].

For `CC(C)N[C@@H]1CCn2c(=O)[nH]c3cccc(c32)[C@@H]1O`, the Potency entry in [1] and in assay [5] was “inactive” each time.

Turning to `CC(C)(O)C=CC(=O)[C@](C)(O)[C@H]1[C@H](O)C[C@]2(C)[C@@H]3CC=C4[C@@H](C=C(O)C(=O)C4(C)C)[C@]3(C)C(=O)C[C@@]12C`, the Potency in [3] was 0.0662 µM (active); in assay [2] it was 0.0372 µM (active); in [5] it was 0.166 µM (active); in assay [10] it was 0.0935 µM (active).

In the case of `CCCCCCCCc1ccc(O)cc1`, the Potency entry in assay [1], in assay [7], in assay [8] and in [9] was “inactive” throughout. For the same molecule, the figures for the Potency in assay [10] and in assay [6] were 43.7 µM (active) and 25.1 µM (active), respectively.

On to `CCC(=O)OC1CCC2C3CCC4=CC(=O)CC[C@@]4(C)C3CC[C@]12C` (some centres undefined), for which the Potency result in [3], in [2], in assay [5] and in assay [10] was “inactive” each time.

Take `CC(=O)OCC1=C(C(=O)O)N2C(=O)[C@@H](N)[C@@H]2SC1`: the Potency entry in [3], in assay [2], in [5] and in assay [10] was “inactive” in each case.

For `CC(=O)N(C)c1cccc(-c2ccnc3c(C(=O)c4cccs4)cnn23)c1`, the Potency result in assay [3], in [2], in assay [5], in assay [10], in [6] and in assay [7] was “inactive” each time. Further, the Potency result in assay [8] and in [9] was “inactive” in each case.

`CCCCCCCCCC(CC)c1ccc(S(=O)(=O)O)cc1` (centres undefined): the Potency entry in assay [3], in assay [2], in assay [5], in [10], in [6] and in assay [7] was “inactive” in each case. Further, the Potency entry in assay [8] is “inactive”.

In the case of `CC(C)[C@]12O[C@@H]1[C@@H]1O[C@]13[C@]1(O[C@H]1C[C@@H]1C4=C(CC[C@@]13C)C(=O)OC4)[C@H]2O`, the Potency result in assay [3], in [2], in [5] and in [10] was “inactive” each time.

As for `Clc1ccccc1C(c1ccccc1)(c1ccccc1)n1cccn1`, the Potency result in assay [3], in [2], in assay [5] and in [10] was “inactive” each time. In addition, the call in [4] was inactive.

With `COc1ccc(C(c2ccc(OC)cc2)C(Cl)(Cl)Cl)cc1`, the Potency entry in assay [1], in [6] and in [9] was “inactive” throughout.

`c1ccc2c(CN3CCNCC3)cccc2c1`: the Potency entry in [3], in assay [2], in [5] and in assay [10] was “inactive” throughout.

Consider `CS(=O)(=O)c1ccc(C(=O)C2C(=O)CCCC2=O)c([N+](=O)[O-])c1`, for which the Potency entry in assay [3], in assay [2], in assay [5], in [10], in [6] and in [7] was “inactive” in each case. The Potency entry in assay [8] and in [9] was “inactive” in each case.

As to `CCCC[N+]1(C)[C@H]2CC(OC(=O)[C@H](CO)c3ccccc3)C[C@H]1[C@H]1O[C@H]12` (some centres undefined), the Potency entry in assay [3], in [2], in assay [5] and in assay [10] was “inactive” each time.

Consider `C[C@]12CCC(=O)C(O)=C1CC[C@@H]1[C@H]3CCC(=O)[C@@]3(C)CC[C@@H]12`, for which the Potency entry in assay [3], in [2], in [5] and in assay [10] was “inactive” each time.

Take `C[C@]12CC[C@H]3[C@@H](CCC4=CC(=O)CC[C@@]43C)[C@H]1CC[C@H]2OC(=O)CCC1CCCC1`: the Potency result in [3], in assay [2], in assay [5] and in assay [10] was “inactive” each time.

Take `O=[N+]([O-])c1c2ccccc2cc2ccccc12`: the Potency result in assay [1], in assay [6], in [8] and in assay [9] was “inactive” throughout. Moreover, the Potency in assay [5] was 42.8 µM (active).

As for `Cc1nc(-c2ccc(-c3ccc(C(=O)N4CCc5cc6c(cc54)C4(CCN(C)CC4)CO6)cc3)c(C)c2)no1`, the Potency result in assay [3], in assay [2], in [5] and in assay [10] was “inactive” throughout.

`CCCN(CCC)c1c([N+](=O)[O-])cc(S(N)(=O)=O)cc1[N+](=O)[O-]`: the Potency in [3] is 24.3 µM (active); in assay [2], 21.7 µM (active); in [5], 21.7 µM (active); in assay [6], 35.5 µM (active).
